# Unmarked numbers belong to inactive results. Activity calls are given as the source filed them.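 Rule for the calls, unless noted: active = mean inhibition above 46.5%, the solvent-only control mean plus 3 SD; inactive = the rest.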
# Key:
# [1] = tested on: transactivating tegument protein VP16 (Human herpesvirus 1); test: compounds suppressing VP16-driven luciferase signal – cell-based, luminescence, single concentration, counter-screen for SRC2 inhibitor project (AID 652007; in the data active = inhibition above about 36%); conditions: cell-based VP16 transactivation luciferase reporter, at 8.9 µM, stronger effect = higher value
# [2] = target: Nuclear receptor coactivator 2 (Homo sapiens) (UniProt Q15596); test: inhibition of GAL4-SRC2 driven luciferase expression – cell-based, luminescence, HEK293, triplicate, confirmation (AID 652008); conditions: HEK293 GAL4-SRC2 luciferase reporter, at 8.9 µM, stronger effect = higher value;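 note: 0% = DMSO-treated cells and 100% = Gossypol at 36 µM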
# Chain of Nuclear receptor coactivator 2 (Homo sapiens) (Q15596 whole entry, looked up, the tested form may be a part): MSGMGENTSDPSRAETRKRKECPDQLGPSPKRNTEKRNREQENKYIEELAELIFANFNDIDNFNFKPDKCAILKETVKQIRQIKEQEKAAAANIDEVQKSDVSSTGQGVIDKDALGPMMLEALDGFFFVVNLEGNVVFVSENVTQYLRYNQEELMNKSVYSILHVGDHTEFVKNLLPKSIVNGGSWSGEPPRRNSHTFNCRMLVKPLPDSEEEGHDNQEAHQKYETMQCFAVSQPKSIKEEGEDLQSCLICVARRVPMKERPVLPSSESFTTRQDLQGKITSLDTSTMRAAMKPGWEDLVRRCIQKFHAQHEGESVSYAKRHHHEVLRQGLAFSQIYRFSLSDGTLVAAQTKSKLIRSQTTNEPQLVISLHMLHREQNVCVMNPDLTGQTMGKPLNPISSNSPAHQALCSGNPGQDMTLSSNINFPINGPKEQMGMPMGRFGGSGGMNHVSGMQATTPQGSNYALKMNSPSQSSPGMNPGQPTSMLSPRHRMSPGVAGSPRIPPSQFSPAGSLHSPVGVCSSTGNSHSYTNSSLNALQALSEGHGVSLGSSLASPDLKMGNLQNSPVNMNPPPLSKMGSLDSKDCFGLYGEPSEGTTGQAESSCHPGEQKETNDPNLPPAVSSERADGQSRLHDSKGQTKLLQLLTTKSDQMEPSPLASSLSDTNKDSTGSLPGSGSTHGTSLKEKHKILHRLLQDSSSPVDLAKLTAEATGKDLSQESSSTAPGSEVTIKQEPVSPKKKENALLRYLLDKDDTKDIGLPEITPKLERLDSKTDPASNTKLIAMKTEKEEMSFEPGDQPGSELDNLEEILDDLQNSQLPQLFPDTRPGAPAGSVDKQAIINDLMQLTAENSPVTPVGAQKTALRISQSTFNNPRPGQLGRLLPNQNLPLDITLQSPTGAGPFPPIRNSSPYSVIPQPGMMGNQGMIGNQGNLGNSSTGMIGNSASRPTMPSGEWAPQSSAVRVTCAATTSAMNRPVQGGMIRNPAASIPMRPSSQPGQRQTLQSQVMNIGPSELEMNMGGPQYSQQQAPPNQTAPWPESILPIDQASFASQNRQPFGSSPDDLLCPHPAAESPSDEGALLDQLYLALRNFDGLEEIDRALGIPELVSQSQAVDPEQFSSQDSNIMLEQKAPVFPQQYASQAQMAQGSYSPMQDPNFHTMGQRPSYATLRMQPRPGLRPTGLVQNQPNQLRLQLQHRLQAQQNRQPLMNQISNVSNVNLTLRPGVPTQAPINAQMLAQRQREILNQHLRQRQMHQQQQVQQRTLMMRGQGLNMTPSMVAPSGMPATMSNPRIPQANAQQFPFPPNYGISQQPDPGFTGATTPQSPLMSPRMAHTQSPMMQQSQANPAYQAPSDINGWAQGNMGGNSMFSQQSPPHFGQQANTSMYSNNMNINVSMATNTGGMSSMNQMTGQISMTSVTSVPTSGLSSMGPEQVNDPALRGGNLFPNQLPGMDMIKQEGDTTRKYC
Compound,inhibition [1],inhibition [2]
C[n+]1ccccc1/C=C/c1ccccc1Cl,-18.2%,-7.01%
COc1ccc(-n2c(-c3ccccc3)c[n+]3c2CCC3)cc1,6.63%,36%
Cc1nc([N+](=O)[O-])c(Sc2nc3ccc([N+](=O)[O-])cc3[nH]2)n1Cc1ccccc1,-6.71%,46.7% (active)
Clc1ccccc1/C=C/c1nc(-c2ccccn2)no1,-11.4%,18.9%
O=C(Nc1nnc(SCc2ccc(F)cc2)s1)c1cccnc1Cl,-9.69%,-19.9%
Cc1nc2cc(-c3ccccc3)nn2c(C)c1CCC(=O)N1CCN(c2ccccc2)CC1,3.67%,52.6% (active)
CN(c1ccccc1)S(=O)(=O)c1ccc(C(=O)NCc2ccccc2CN2CCCC2)cc1,-19.8%,-25.8%
COc1cc(SC)ccc1C(=O)Nc1ncc(C)s1,10.3%,24%
CS(=O)(=O)N(Cc1ccccc1Cl)c1ccc(C(=O)NCc2cccnc2)cc1,-10.9%,35.5%
Cc1ccc(NCc2nnc(SCC(=O)c3ccccc3)n2Cc2ccco2)c(C)c1,-11.6%,-16.7%
CC(OC(=O)CN1C(=O)NC2(CCCC2)C1=O)c1ccc(F)cc1 (stereo not given),-16.9%,-26.5%
C=CS(=O)(=O)N(Cc1nnn(Cc2ccccc2)c1Br)[C@H](C(=O)OC)C(C)C,18.8%,27.4%
COC(=O)c1ccc(/C=C2/SC(=S)N(CCCC(=O)Nc3ccc(O)cc3)C2=O)cc1,15.8%,7.74%
CCC(C)c1ccc(C(C)NC(=S)NC2CCCCC2)cc1 (stereo not given),-0.76%,22.8%
C=CCNC(=S)NCc1ccccc1,-11.1%,-24.7%
CCOC(=O)C1=CCN(S(=O)(=O)c2cccc(Cl)c2)C1c1ccc(Cl)c(Cl)c1 (stereo not given),-7.88%,7.77%
C[C@H]1CCC[C@@H](O)CC(=O)c2c(O)cc(O)cc2CC(=O)O1,24%,32.3%
CC1=CC(C)(C)Nc2ccc(OC(=O)c3ccco3)cc21,-20.4%,31.6%
COc1ccc(CCNc2oc(Cc3cccc4ccccc34)nc2C#N)cc1OC,-7.8%,7.3%
COc1cccc(CNc2nc(NCC3CC3)nc3ccsc23)c1OC,-3.78%,18.8%
CC(C)C[C@@H]1COc2cc(Br)ccc2S(=O)(=O)N1Cc1cn(CCC2OCCCO2)nn1,-3.85%,3.37%
Oc1cccc2c(NC(=S)Nc3ccc(SC(F)F)cc3)cccc12,-23.5%,53.1% (active)
COc1cc(OC)c(-c2c3cc(O)c(=O)cc-3oc3cc(O)c(O)cc23)cc1OC,9.48%,3.62%
CC(C)(CN1CCC(Cc2ccccc2)CC1)NS(=O)(=O)c1ccccc1,13.9%,32.5%

Compound,inhibition [1],inhibition [2]
COC(=O)[C@]12C[C@H](CC(=O)N3CCCC3)C(=O)N(CCC3=CCCCC3)C1=C[C@H](C(C)C)O[C@@H]2C1CC1,-0.66%,-19.4%
CCn1nc(C)cc1-c1nnc(Sc2ncc([N+](=O)[O-])s2)n1C,85.2% (active),93.9% (active)
COc1cccc(N2CCN(c3ncnc4c3[nH]c3ccccc34)CC2C)c1 (stereo not given),63.8% (active),12.8%
CC(=O)c1c(C)[nH]c(C(=O)Nc2ccc(N3CCCCCC3)cc2)c1C,-41.5%,19.9%
COC(=O)C1CN(Cc2ccccc2)CCS(=O)(=O)N1Cc1cn(Cc2ccc(Cl)cc2)nn1 (stereo not given),-13.7%,-3.09%
O=C(/C=C/c1cccnc1)/C=C/c1cccnc1,77.1% (active),5.81%
COCc1cc(C)[nH]c(=O)c1C(=O)NC12CC3CC(CC(C3)C1)C2,15.4%,-11%
Cc1[nH]nc(-c2cccnc2)c1N=NN(C)C,10.9%,41.1%
CC(C)c1cc(CNC(=O)c2ccc(OC3CCN(Cc4ccccn4)CC3)cc2)on1,-9.72%,11.8%
Cc1cc(C2=NNC(=NC3CC3)SC2)c(C)n1-c1ccccc1,83.2% (active),96.4% (active)
COc1cc(OC)c2c(-c3cccc(-c4ccc(N(C)C)cc4)c3)cc(=O)oc2c1,-17.4%,27.6%
Cc1ccc(-c2c(C(=O)N/N=C/C3CCCCC3)nnn2-c2nonc2N)cc1,-21.5%,-23%
Cc1c(CCC(=O)N2CCC[C@H]2C(=O)O)c(=O)oc2c(C)c3oc4c(c3cc12)CCCC4,39% (active),37.5%
O=C(c1c[nH]c2ccccc12)C(Cl)c1ccccc1 (stereo not given),27.7%,33.8%
O=S(=O)(Nc1cc(Sc2cccc3cccnc23)c(O)c2ccccc12)c1ccccc1,97.2% (active),98.7% (active)
Cn1nc(C(C)(C)C)cc1C(=O)N1CCCCC1c1cc(C(=O)Nc2ccccc2Cl)no1 (stereo not given),7.65%,13.2%
CCCN(CCC)Cc1c(C(=O)N/N=C/CCc2ccccc2)nnn1-c1nonc1N,-6.81%,-9.2%
NC(=O)c1ccsc1NC(=O)COC(=O)c1ccc([N+](=O)[O-])o1,-4.1%,-22.5%
CCOC(=O)c1ccc(-c2ccc(N3C(c4cccc(OC)c4)=Cc4ccc(F)cc4C3CC(C)=O)cc2)cc1F (stereo not given),-0.77%,21.3%
CCOC(=O)c1c(C)[nH]c(C)c1C(=O)COC(=O)c1ccccc1O,2.18%,20.3%
CCOC(=O)COc1ccc(S(=O)(=O)N2CCN(c3ccc(OC)cc3)CC2)cc1,3.67%,-1.53%
Cc1ccc(NCC(=O)Nc2cccc(F)c2)cc1S(=O)(=O)N1CCCCCC1,15.9%,3.72%
COc1ccc(OCCNC(=O)c2ccc3nc(C)c(N(C)C(=O)CCc4ccccc4)n3c2)cc1,-12.5%,2.8%
Cc1cc(C)cc(C(=O)NC(=S)Nc2ccc(-c3cc4ccccc4oc3=O)cc2)c1,-8.51%,46.7% (active)

Compound,inhibition [1],inhibition [2]
COc1cc(NC(=O)CSc2nnc3c(C)cc4cc(C)cc(C)c4n23)c(C(=O)O)cc1OC,-9.86%,-11.4%
Cc1ccc(S(=O)(=O)Nc2ccccc2C(=O)N2CCCC2)cc1,-24.9%,0.98%
CC(=O)CC[C@@H]1CC[C@]2(CCCN(S(C)(=O)=O)C2)O1,-18.6%,-4.54%
O=[N+]([O-])c1ccc(S(=O)(=O)c2ccccc2)nc1,51.9% (active),36%
O=C(Nc1ccccc1)C1=C(c2ccccc2)S(=O)(=O)CCS1(=O)=O,84.9% (active),90.1% (active)
CCOc1ccc(-c2nc(CSCC(=O)NCc3ccco3)c(C)o2)cc1,-11.2%,37%
CCOc1ccc(-n2nc3ccc(N)cc3n2)cc1,-14.3%,66% (active)
COc1ccc(CN2C(=O)C(CC(=O)NCCN3CCOCC3)CC(C(=O)N(C(C)C)C(C)C)=C2C)cc1 (stereo not given),0.37%,-36.3%
C=C1CC2(OC1=O)c1ccccc1CCc1ccccc12,49.2% (active),29.7%
Cc1nc(SCc2ccc(C(=O)O)cc2)nc2c1CCCC2,10.8%,23.6%
COC(=O)c1ccc(CN2CCc3ccc(NC(=O)c4ccncc4)cc3C2)cc1,-9.32%,26.8%
O=C(CN1C(=O)NC2(CCCCCC2)C1=O)Nc1ccc(Br)cc1Br,-12.2%,2.3%
COc1ccc(S(=O)(=O)N2CCC(C(=O)c3ccc4c(c3)OCCO4)CC2)cc1,-0.72%,-0.4%
CC(C)N(C(=O)[C@H]1C[C@H](CC(=O)NCCc2ccccn2)C(=O)N2CCc3c([nH]c4cc(-c5ccco5)ccc34)[C@]12C)C(C)C,-4.18%,-6.81%
Cc1cccc(C)c1NC(=O)C[n+]1cc(-c2ccccc2)n2c1CCC2,-22.3%,-2.7%
CC(Oc1ccc(Cl)cc1Cl)C(=O)NCCCn1ccnc1 (stereo not given),-8.12%,-15.5%
CN1CCN(c2ccc(NC(=O)c3cc(S(N)(=O)=O)ccc3N3CCOCC3)cc2)CC1,-1.08%,-8.5%
C=CCN(CC=C)C(=O)c1cccc(S(=O)(=O)N2c3ccccc3CC2C)c1 (stereo not given),24.9%,28.7%
Cn1nnnc1Sc1ncnc2scc(-c3cccc(S(C)(=O)=O)c3)c12,21.7%,2.26%
O=C(Nc1ccncc1)c1c(Cl)cccc1Cl,-4.71%,12.5%
Cc1ccc(CS(=O)(=O)c2ncc(Cl)c(C(=O)Nc3ccc(OC(F)F)cc3)n2)cc1,76.9% (active),28.9%
COc1ccc(CNC(=O)COC(=O)CCCOc2ccc(Cl)cc2Cl)cc1,13%,15.7%
